Screens deposited in PubChem BioAssay by National Center for Advancing Translational Sciences (NCATS).
Most compounds without a hit are left out; they make up all but 17% or so of the library.
TGFb SMAD3 inh: qHTS for Inhibitors of TGF-b. Potency, µM (series often up to 46.1 µM), for inactives: at the top dose activity, negative = inhibition, hits mostly inhibitors. HepG2 CAGA-GFP TGF-b/SMAD3 reporter, GFP fluorescence, 18 h; TGF-beta stimulated, 500 pg/mL final. AID 588855, 2011. hit rate 1.2% among 410,000; also: % is scaled to controls: 0 for no effect and ±100 for the full control effect; nearly all actives have a fitted effect of over 65% in size
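GFP signal (ex488/em500-530) from TGF-beta-stimulated HEPG2 CAGA-GFP cells, 500 pg/mL final, 18 h at 37 degrees C in DMEM plus 1% FBS, normalized to unstimulated and DMSO-stimulated controls.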
HT1080-NT tox: qHTS for induction of synthetic lethality in tumor cells producing 2HG: qHTS for the HT-1080-NT fibrosarcoma cell line | hit rate 1.6% among 360,000 | AID 686970, 2013 | HT-1080-NT fibrosarcoma viability, CellTiter-Glo ATP luminescence, 48 h | Potency, µM (highest dose often 46.1 µM), for the others: at the top dose activity, negative = less viability, usual class: cytotoxic;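 also: NT is the 2HG producing partner of a matched IDH1 knockdown line; 0% = DMSO-treated cells and -100% = media-only wells without cells; nearly all actives have a fitted effect of over 55% in size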
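A 48-hour cytotoxicity screen used HT-1080-NT cells plated 2 hours before compound delivery. ATP-based CellTiter-Glo luminescence measured viability, normalized to DMSO and no-cell controls.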
HT1080 IDH1KD tx: qHTS for induction of synthetic lethality in tumor cells producing 2HG: qHTS for the HT-1080-IDH1KD cell line; HT-1080 IDH1 knockdown viability, ATP luminescence, 48 h; Potency, µM (highest dose often 46.1 µM), inactives show at the top dose activity, negative = toxicity, usual class: cytotoxic; hit rate 2% among 360,000; AID 686971, 2013;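 also: 0% = DMSO wells and -100% = cell-free medium wells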
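Luminescent ATP read-out (CellTiter-Glo, 10 min at room temperature) after 48 h compound exposure at 37 °C gave viability of IDH1-knockdown HT-1080 cells. Activity was normalised to DMSO and cell-free wells, then fitted as concentration-response curves.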
HepG2 viability: qHTS for Inhibitors of TGF-b: Cytotox Counterscreen. HepG2 CAGA-GFP viability, ATP luminescence, 18 h. Potency, µM (titrated, usually from 46.1 µM), inactives show at the highest dose activity change, negative = cytotoxicity, actives largely listed as cytotoxic. hit rate 0.76% among 410,000. AID 588856, 2011
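HepG2 CAGA-GFP cells (1000/well, DMEM with 1% FBS) received compound, then TGF-beta at 500 pg/mL final, and were incubated 18 hours at 37 degrees C. Viability was read by CellTiter-Glo luminescence. Media-only wells were set as complete cell-killing and DMSO as no toxicity.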
DT40 TDP1 no CPT: qHTS for Inhibitors of human tyrosyl-DNA phosphodiesterase 1 (TDP1): qHTS in cells in absence of CPT; hit rate 15% among 420,000; Potency, µM (doses to about 46.2 µM), without a hit: at the top dose activity change, negative = growth inhibition, hits mostly inhibitors; DT40 Tdp1-/- hTDP1 cells, no CPT, ATP luminescence, 48 h; AID 686978, 2013; also: % is scaled to controls: 0 for no effect and ±100 for the full control effect; nearly all actives have a fitted effect of over 55% in size
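Growth of hTDP1-complemented DT40 Tdp1-knockout cells is measured by ATP luminescence after at least 48 hr compound exposure at 37 °C, with DMSO substituting for the 20 nM CPT used in the parallel screen.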
DT40 TDP1 CPT: qHTS for Inhibitors of human tyrosyl-DNA phosphodiesterase 1 (TDP1): qHTS in cells in presence of CPT; Potency, µM (series often up to 46.2 µM), inactives show at the highest dose activity change, negative = growth inhibition, usual class: inhibitors; hit rate 12% among 420,000; AID 686979, 2013; chicken DT40 Tdp1-/-;hTDP1 cells + 20 nM CPT, ATP luminescence, 48 h; also: % is scaled to controls: 0 for no effect and ±100 for the full control effect; nearly all actives have a fitted effect of over 55% in size
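Chicken DT40 Tdp1-/- cells complemented with human TDP1, 400 cells/well, exposed to compounds plus 20 nM camptothecin for at least 48 h at 37 C; viability read as ATP content by CellTiter-Glo luminescence.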
Starred values were filed as active, the others as inactive; u = inconclusive; x = no result shown; ! = not active in a repeat; [ ] = another dose, or the depositor's remark. Calls follow the shape of the dose curve; as a rule, active = well fitted curve in the direction sought with a large enough effect; inconclusive = small, poorly fitted or top-dose-only effect, or another doubt; inactive = no such curve, though single readings can be large; an effect the other way counts as inactive or inconclusive. Potency is read from the fitted curve at half-maximal effect.

SMILES	TGFb SMAD3 inh	HT1080-NT tox	HT1080 IDH1KD tx	HepG2 viability	DT40 TDP1 no CPT	DT40 TDP1 CPT
Oc1cc(Cl)cc(Cl)c1Cl	u	-26%	-2%	-25%	-3%	u
CCOC(=O)C1=C[C@@H](OC(CC)CC)[C@H](NC(C)=O)[C@@H](N)C1	x	x	x	x	-16%	-3%
CCCCCCC(=O)N/N=C/c1c(O)n(CCCC)c(=S)[nH]c1=O	29%	u	u	14%	18µM*	u
CC(C)(c1ccc(OCC2CO2)cc1)c1ccc(OCC2CO2)cc1 (configuration not stated)	x	x	x	x	6.5µM*	6.5µM*
COCCCNC(=O)c1c(N)n(Cc2ccco2)c2nc3ccccc3nc12	u	-6%	-2%	-29%	26µM*	u
CC12CN3C(O)C(C)(C1)CC(C)(C2)C3O (configuration not stated)	-1%	-4%	-2%	-1%	-19%	-13%
O=C(Oc1ccccc1)N1CCC[C@@]2(CCN(C(c3ccccc3)c3ccccc3)C2)C1	x	x	x	x	-23%	-8%
COc1cc2nc(N(C)C)c(CNCCc3c[nH]c4ccccc34)cc2c(OC)c1OC	x	x	x	x	-18%	6%[9.04 µM]
Cc1cscn1	0%	27%	12%	-5%	u	-21%
CC1CCC2[C@@H](C)C(=O)OC3O[C@]4(C)CCC1C32OO4 (some centres not stated)	-1%	0%	-7%	-4%	7.3µM*	u
Clc1ccc2c(c1)C(OC1CN3CCC1CC3)c1ccccc1CS2 (configuration not stated)	u	-25%	u	-111%	15µM*	16µM*
CCc1nc(SC)ncc1C(=O)Nc1ccc(Cl)cc1C(=O)c1ccccc1	-24%	x	x	-9%	u	-1%
c1ccc(CN2CCN(Cc3ccc4ccccc4c3)CC2)cc1	-19%	-23%	-28%	-1%	16µM*	18µM*
O=c1[nH]c2ccccc2n1C1CCN(C(c2nnnn2Cc2ccccc2)C2CC2)CC1 (configuration not stated)	-40%	u	21µM*	0%	21µM*	16µM*
COc1ccc(-n2nc(C(=O)NCC(=O)N3CCC4(CC3)OCCO4)c3ccccc3c2=O)cc1OC	10%	-12%	-1%	-10%	-17%	-4%
CCCCn1c(O)c(C(=O)/C=C/c2ccc3c(c2)OCO3)c(=O)[nH]c1=O	11%	-3%	-2%	24%	u	u
COC(=O)C1=C(c2ccc(S(C)(=O)=O)cc2)C[C@@H]2CC[C@H]1N2C(=O)NCc1ccco1	28%	8%	-3%	4%	1%	3%
COc1cc([C@@H]2c3cc4c(cc3[C@H](OC(C)=O)[C@H]3COC(=O)[C@@H]23)OCO4)cc(OC)c1OC	u	x	x	-14%	1.1µM*	1.1µM*
COc1ccc(OC)c(N2C(=O)/C(=C/c3ccco3)C(=O)NC2=S)c1	-11%	-3%	-3%	-11%	-27%	-21%
O=C1CSC(c2ccccc2Cl)c2cc(Cl)ccc2N1 (configuration not stated)	x	x	x	x	39µM*	u
O=C(C(=C1N(Cc2ccc(Cl)nc2)CCN1Cc1ccc(Cl)nc1)[N+](=O)[O-])C(Cl)Cl	-13%	-2%	-1%	-23%	16µM*	u
c1ccc(OCC2CO2)cc1 (configuration not stated)	4%	-1%	0%	0%	0%	-11%
Nc1c(C(=O)NCc2ccco2)c2nc3ccccc3nc2n1CCN1CCCCC1	u	u	u	-51%	23µM*	23µM*
COc1cc(CN2CCN(c3cc(C)ccc3C)CC2)ccc1O	-15%	-17%	-1%	-45%	7.3µM*	7.3µM*
CN(C)c1nc(OCCNC(=O)COc2ccc(Cl)cc2Cl)nc(N2CCCCC2)n1	-21%	-1%[9.24 µM]	-4%	-10%	12µM*	9.2µM*
SMILES	TGFb SMAD3 inh	HT1080-NT tox	HT1080 IDH1KD tx	HepG2 viability	DT40 TDP1 no CPT	DT40 TDP1 CPT
c1ccc(N2CCC3(CCNCC3)CC2)nc1	x	x	x	x	u	18µM*
CC(NC(=O)c1cc(F)ccc1F)c1nnc2n1CCN(Cc1ccc(-c3ccccc3)cc1)CC2 (configuration not stated)	x	x	x	x	u	-1%[9.04 µM]
COc1ccccc1N1CCN(Cc2ccc3c(c2)OCO3)CC1	-6%	-1%	u	-20%	u	-3%
COc1ccccc1N1CCN(Cc2ccccc2)CC1	12%	2%	5%	-4%	-25%	-1%
CCOC(=O)c1cccc(NC(=O)c2cnc(N3CCCCC3)c3ccccc23)c1	u	x	x	-21%	23µM*	18µM*
CCOc1ccc(N2C(=O)/C(=C/c3ccc(C)o3)C(=O)NC2=S)cc1	6%	-4%	-4%	2%	26µM*	u
CC1CCN(c2nc(-c3ccc(F)cc3)cc(C(F)(F)F)n2)CC1	7%	16%	14%	-3%	-28%	-13%
Cc1noc(C)c1C(=O)N1CCC[C@@]2(CCN(CC(C)C)C2)C1	x	x	x	x	-13%	-9%
O=c1c2ccccc2nc(/C=C/c2ccccc2F)n1-c1ccccc1O	u	-12%	-11%	-27%	-23%	-45%
